Data: PubChem BioAssay
Results filed as inconclusive are left out. Calls of active or inactive are those of the source.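 The calls were made as follows, unless noted: active = normalized viability below 100% at a tested concentration; inactive = the rest.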

Tests used:
[1] = viability loss in pontine glioma line – cell-based, SU-DIPG-XVII, MIPE5.0, CellTiter-Glo, qHTS, dose response (AID 1347060; cut-off not given, nearly all actives have AC50 up to about 26 µM); details: CellTiter-Glo ATP luminescence
[2] = JHH-DIPG-1 glioma cell viability, MIPE5.0 library, CellTiter-Glo luminescence, qHTS (AID 1347067; cut-off not given, nearly all actives have AC50 up to about 26 µM;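 also: cells exposed to compound for 48 hours before readout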); details: JHH-DIPG-1 glioma viability, CellTiter-Glo ATP luminescence
[3] = viability loss with induced miR-34 in A549 – imaging, A549 dox-inducible miR-34, nuclei and caspase counts, primary screen (AID 1347080;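 active = compounds whose cell count with miR-34 switched on is under 0.7 times the count with it off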); details: A549 miR-34 inducible, Hoechst nuclei count, 48 h
[4] = compounds altering HSF1 focus formation in cells – imaging, Selleck Cancer Library (AID 1347162; in the data active = plate-normalised HSF1 focus index below about 0.46); details: human cells, HSF1 nuclear foci imaging, at 10 µM; SSMD: measured here: HSF1 foci SSMD mean; cell count: measured here: cell number; plate-normalised HSF1 focus index: stronger effect = lower value
[5] = MELAS cybrid and Rieske KO viability enhancers – cell-based, MELAS cybrids, Rieske KO mouse fibroblasts, CellTiter-Glo, primary screen (AID 1508586;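 active = mean z-score across replicates of 1.96 or higher in either the MELAS or the Rieske mutant cell line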;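 also: z relative to plate mean and SD of compound and empty wells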); details: low glucose
[6] = drug combination growth inhibition, ovarian cancer – cell-based, oncology-focused library, rucaparib conditional, profiling panel (AID 1508598); details: patient-derived ovarian cancer cells, CellTiter-Glo viability, 144 h, stronger effect = lower value

With `Cc1cccc(-c2nn3c(c2-c2ccnc4ccc(C(N)=O)cc24)CCC3)n1` the outcome [1] was “inactive”, the outcome [2] was “inactive” and the fold change ([3]; stronger effect = lower value, cell number ratio, induced over uninduced) was 0.932 (inactive). For the same compound, the fold change ([3]; measured here: relative caspase fold change +Dox/-Dox) was 0.899, the cell count ([3]; measured here: total cells with miR-34 induction, stronger effect = lower value) was 8480 and the cell count ([3]; measured here: total cells without miR-34 induction) was 9100. The SSMD [4] was 1.55, the cell count [4] was 6630 and the plate-normalised HSF1 focus index [4] was 1.08 (inactive). For the same compound, the z-score ([5]; MELAS cybrid survival, CellTiter-Glo 48 h, stronger effect = higher value) was -0.309 (inactive), the z-score ([5]; Rieske KO mouse fibroblast survival, CellTiter-Glo 72 h) was 1.2 and the viability ([6]; at 0.000305 µM, OCI-C5x cells, with rucaparib 10 µM, 100% = cells with rucaparib alone) was 110% (inactive). For the same compound, the viability ([6]; at 0.000305 µM, OCI-C5x cells, without rucaparib) was 130% (inactive), the viability ([6]; at 0.000305 µM, OCI-P5x cells, with rucaparib 20 µM, 100% = cells with rucaparib alone) was 102% (inactive) and the viability ([6]; at 0.000305 µM, OCI-P5x cells, without rucaparib) was 110% (inactive). The viability ([6]; at 0.00122 µM, OCI-C5x cells, with rucaparib 10 µM, 100% = cells with rucaparib alone) was 110% (inactive), the viability ([6]; at 0.00122 µM, OCI-C5x cells, without rucaparib) was 133% (inactive) and the viability ([6]; at 0.00122 µM, OCI-P5x cells, with rucaparib 20 µM, 100% = cells with rucaparib alone) was 102% (inactive). For the same compound, the viability ([6]; at 0.00122 µM, OCI-P5x cells, without rucaparib) was 108% (inactive), the viability ([6]; at 0.00488 µM, OCI-C5x cells, with rucaparib 10 µM, 100% = cells with rucaparib alone) was 110% (inactive) and the viability ([6]; at 0.00488 µM, OCI-C5x cells, without rucaparib) was 128% (inactive). For the same compound, the viability ([6]; at 0.00488 µM, OCI-P5x cells, with rucaparib 20 µM, 100% = cells with rucaparib alone) was 99.7% (active), the viability ([6]; at 0.00488 µM, OCI-P5x cells, without rucaparib) was 112% (inactive) and the viability ([6]; at 0.0195 µM, OCI-C5x cells, with rucaparib 10 µM, 100% = cells with rucaparib alone) was 113% (inactive). For the same compound, the viability ([6]; at 0.0195 µM, OCI-C5x cells, without rucaparib) was 136% (inactive), the viability ([6]; at 0.0195 µM, OCI-P5x cells, with rucaparib 20 µM, 100% = cells with rucaparib alone) was 105% (inactive) and the viability ([6]; at 0.0195 µM, OCI-P5x cells, without rucaparib) was 110% (inactive). The viability ([6]; at 0.0781 µM, OCI-C5x cells, with rucaparib 10 µM, 100% = cells with rucaparib alone) was 109% (inactive), the viability ([6]; at 0.0781 µM, OCI-C5x cells, without rucaparib) was 127% (inactive) and the viability ([6]; at 0.0781 µM, OCI-P5x cells, with rucaparib 20 µM, 100% = cells with rucaparib alone) was 110% (inactive). The viability ([6]; at 0.0781 µM, OCI-P5x cells, without rucaparib) was 116% (inactive), the viability ([6]; at 0.313 µM, OCI-C5x cells, with rucaparib 10 µM, 100% = cells with rucaparib alone) was 114% (inactive) and the viability ([6]; at 0.313 µM, OCI-C5x cells, without rucaparib) was 137% (inactive). The viability ([6]; at 0.313 µM, OCI-P5x cells, with rucaparib 20 µM, 100% = cells with rucaparib alone) was 113% (inactive), the viability ([6]; at 0.313 µM, OCI-P5x cells, without rucaparib) was 114% (inactive) and the viability ([6]; at 1.25 µM, OCI-C5x cells, with rucaparib 10 µM, 100% = cells with rucaparib alone) was 111% (inactive). The viability ([6]; at 1.25 µM, OCI-C5x cells, without rucaparib) was 135% (inactive), the viability ([6]; at 1.25 µM, OCI-P5x cells, with rucaparib 20 µM, 100% = cells with rucaparib alone) was 112% (inactive) and the viability ([6]; at 1.25 µM, OCI-P5x cells, without rucaparib) was 118% (inactive). For the same compound, the viability ([6]; at 5 µM, OCI-C5x cells, with rucaparib 10 µM, 100% = cells with rucaparib alone) was 131% (inactive), the viability ([6]; at 5 µM, OCI-C5x cells, without rucaparib) was 157% (inactive) and the viability ([6]; at 5 µM, OCI-P5x cells, with rucaparib 20 µM, 100% = cells with rucaparib alone) was 127% (inactive). The viability ([6]; at 5 µM, OCI-P5x cells, without rucaparib) was 125% (inactive).
